Experiments:
Experiment in all cases: DAPPL (digital affinity profiling via proximity ligation, sequencing); 10 mM Tris-HCl pH 7.5, 50 mM NaCl, 1 mM DTT, 4% glycerol, room temperature, 30 min; GST-TFs on glutathione beads, 16-mer random dsDNA library, 0.1% formaldehyde crosslink after washing; high values mean tight binding
FLI1 = molecular target: T1, FLI1 (Homo sapiens, UniProt Q01543 1-452); settings: protein: recombinant; tags: N-terminal GST; dsDNA, one strand shown
T1 sequence: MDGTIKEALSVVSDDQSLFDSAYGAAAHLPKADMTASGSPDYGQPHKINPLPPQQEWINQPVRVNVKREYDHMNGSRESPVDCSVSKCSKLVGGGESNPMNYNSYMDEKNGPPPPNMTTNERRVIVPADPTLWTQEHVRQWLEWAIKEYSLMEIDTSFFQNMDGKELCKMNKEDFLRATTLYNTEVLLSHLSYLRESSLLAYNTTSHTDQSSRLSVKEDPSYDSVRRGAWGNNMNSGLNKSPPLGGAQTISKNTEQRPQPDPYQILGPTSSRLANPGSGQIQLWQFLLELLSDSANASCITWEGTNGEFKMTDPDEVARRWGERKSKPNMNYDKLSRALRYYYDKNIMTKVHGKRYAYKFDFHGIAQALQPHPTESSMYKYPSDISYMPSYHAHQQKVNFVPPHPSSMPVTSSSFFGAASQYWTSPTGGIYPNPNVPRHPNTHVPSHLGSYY
Summary of the method: (§1)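 Binding signal is given per hexamer as its read frequency for a factor divided by its frequency in the tag-only sample. GST-fused human transcription factors were expressed in yeast, captured on glutathione beads, barcoded with DNA and pooled with that sample, then incubated with 200 nmole of a 16-mer random double-stranded DNA library in Tris/NaCl/DTT/glycerol buffer for 30 min at room temperature. The pools were then washed, crosslinked, proximity-ligated, amplified by PCR and sequenced on an Illumina NextSeq500.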

ELK1 = molecular target: T2, ELK1 (Homo sapiens, UniProt P19419 1-428); settings: protein: recombinant; tags: N-terminal GST; dsDNA, one strand shown
T2 sequence: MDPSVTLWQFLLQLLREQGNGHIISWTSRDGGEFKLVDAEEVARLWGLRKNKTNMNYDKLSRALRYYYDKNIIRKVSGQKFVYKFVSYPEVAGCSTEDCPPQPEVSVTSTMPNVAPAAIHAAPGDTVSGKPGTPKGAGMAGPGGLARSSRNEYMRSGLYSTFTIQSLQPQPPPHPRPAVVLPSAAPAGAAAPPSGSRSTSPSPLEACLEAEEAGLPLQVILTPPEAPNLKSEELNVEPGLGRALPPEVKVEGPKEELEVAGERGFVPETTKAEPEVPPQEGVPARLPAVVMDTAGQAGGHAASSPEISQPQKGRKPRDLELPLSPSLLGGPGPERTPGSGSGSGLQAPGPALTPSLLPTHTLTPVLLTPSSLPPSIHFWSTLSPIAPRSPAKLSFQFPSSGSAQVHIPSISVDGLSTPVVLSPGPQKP
Summary of the method: as §1

GABPA = molecular target: T3, GABPA (Homo sapiens, UniProt Q06546 1-454); settings: protein: recombinant; tags: N-terminal GST; dsDNA, one strand shown
T3 sequence: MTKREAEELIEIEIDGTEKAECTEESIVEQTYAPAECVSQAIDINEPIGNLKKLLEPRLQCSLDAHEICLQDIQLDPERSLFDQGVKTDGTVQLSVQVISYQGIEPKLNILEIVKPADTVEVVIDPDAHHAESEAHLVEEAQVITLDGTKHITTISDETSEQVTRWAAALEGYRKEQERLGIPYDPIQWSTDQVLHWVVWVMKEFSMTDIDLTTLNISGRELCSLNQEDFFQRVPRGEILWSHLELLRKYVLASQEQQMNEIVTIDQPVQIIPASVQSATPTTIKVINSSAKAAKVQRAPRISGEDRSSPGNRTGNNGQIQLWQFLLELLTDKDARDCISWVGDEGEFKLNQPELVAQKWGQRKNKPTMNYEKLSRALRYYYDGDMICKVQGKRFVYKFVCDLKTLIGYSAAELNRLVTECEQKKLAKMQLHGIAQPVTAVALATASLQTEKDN
Summary of the method: as §1

ERG = molecular target: T4, ERG (Homo sapiens, UniProt P11308 1-479); settings: protein: recombinant; tags: N-terminal GST; dsDNA, one strand shown
T4 sequence: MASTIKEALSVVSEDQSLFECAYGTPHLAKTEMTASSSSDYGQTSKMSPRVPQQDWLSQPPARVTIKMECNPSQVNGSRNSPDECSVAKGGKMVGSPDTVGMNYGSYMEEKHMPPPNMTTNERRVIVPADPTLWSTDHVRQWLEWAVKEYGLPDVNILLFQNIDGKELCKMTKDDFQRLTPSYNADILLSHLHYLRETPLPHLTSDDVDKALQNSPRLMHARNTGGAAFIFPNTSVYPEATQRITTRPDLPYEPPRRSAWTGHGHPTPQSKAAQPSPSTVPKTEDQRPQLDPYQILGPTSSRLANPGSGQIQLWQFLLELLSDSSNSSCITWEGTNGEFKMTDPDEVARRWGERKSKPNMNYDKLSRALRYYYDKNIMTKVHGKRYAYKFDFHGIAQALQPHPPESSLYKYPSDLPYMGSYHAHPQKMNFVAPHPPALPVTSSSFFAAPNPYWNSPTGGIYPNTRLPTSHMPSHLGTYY
Summary of the method: as §1

ELF1 = ELF1 (Homo sapiens, UniProt P32519 1-619); settings: protein: recombinant; tags: N-terminal GST; dsDNA, one strand shown
Sequence of ELF1 (P32519 whole entry): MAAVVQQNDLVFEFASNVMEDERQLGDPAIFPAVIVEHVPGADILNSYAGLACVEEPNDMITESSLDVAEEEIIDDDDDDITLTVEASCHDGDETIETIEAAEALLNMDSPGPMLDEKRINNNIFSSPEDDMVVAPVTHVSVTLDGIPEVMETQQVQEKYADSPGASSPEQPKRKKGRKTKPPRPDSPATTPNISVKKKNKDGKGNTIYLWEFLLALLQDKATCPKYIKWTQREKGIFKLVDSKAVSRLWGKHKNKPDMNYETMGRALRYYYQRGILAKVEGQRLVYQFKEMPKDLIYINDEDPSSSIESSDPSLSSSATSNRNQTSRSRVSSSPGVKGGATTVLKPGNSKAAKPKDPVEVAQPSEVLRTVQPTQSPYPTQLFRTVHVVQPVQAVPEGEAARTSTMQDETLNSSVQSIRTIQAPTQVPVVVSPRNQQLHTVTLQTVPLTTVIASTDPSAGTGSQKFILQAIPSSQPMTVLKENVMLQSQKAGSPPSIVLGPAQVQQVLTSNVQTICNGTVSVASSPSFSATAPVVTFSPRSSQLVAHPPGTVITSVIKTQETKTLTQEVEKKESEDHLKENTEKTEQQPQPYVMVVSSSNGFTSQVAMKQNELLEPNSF
Summary of the method: as §1

EHF = molecular target: T5, EHF (Homo sapiens, UniProt Q9NZC4 1-300); settings: protein: recombinant; tags: N-terminal GST; dsDNA, one strand shown
T5 sequence: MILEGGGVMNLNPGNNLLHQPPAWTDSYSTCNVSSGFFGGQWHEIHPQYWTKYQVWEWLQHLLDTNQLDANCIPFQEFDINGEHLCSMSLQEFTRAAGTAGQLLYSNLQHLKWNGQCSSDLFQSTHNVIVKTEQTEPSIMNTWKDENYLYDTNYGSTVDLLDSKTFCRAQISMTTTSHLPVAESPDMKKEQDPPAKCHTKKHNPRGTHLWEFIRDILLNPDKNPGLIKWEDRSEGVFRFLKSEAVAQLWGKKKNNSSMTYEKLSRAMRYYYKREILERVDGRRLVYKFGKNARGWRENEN
Summary of the method: as §1

SPI1 = SPI1 (Homo sapiens, UniProt P17947 1-270); settings: protein: recombinant; tags: N-terminal GST; dsDNA, one strand shown
Summary of the method: as §1

SPIB = SPIB (Homo sapiens, UniProt Q01892 1-262); settings: protein: recombinant; tags: N-terminal GST; dsDNA, one strand shown
Sequence of SPIB (Q01892 whole entry): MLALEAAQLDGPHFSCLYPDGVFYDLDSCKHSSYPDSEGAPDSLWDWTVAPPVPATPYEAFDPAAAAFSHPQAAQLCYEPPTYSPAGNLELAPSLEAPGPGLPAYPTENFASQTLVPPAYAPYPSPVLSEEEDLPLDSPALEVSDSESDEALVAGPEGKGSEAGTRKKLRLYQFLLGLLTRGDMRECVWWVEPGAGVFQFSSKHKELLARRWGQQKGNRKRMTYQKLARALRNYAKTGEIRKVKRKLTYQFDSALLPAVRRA
Summary of the method: as §1

ELK3 = molecular target: T6, ELK3 (Homo sapiens, UniProt P41970 1-407); settings: protein: recombinant; tags: N-terminal GST; dsDNA, one strand shown
T6 sequence: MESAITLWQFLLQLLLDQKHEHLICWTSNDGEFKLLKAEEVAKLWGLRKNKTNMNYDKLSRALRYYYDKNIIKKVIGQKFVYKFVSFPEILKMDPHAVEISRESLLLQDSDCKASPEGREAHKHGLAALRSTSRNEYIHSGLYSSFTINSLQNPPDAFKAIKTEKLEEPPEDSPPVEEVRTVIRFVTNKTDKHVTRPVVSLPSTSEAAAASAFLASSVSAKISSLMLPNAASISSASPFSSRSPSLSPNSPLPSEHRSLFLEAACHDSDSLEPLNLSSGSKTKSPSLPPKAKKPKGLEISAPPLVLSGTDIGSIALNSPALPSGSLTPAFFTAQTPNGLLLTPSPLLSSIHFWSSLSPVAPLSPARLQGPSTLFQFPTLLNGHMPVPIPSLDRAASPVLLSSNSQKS
Summary of the method: as §1

FEV = molecular target: T7, FEV (Homo sapiens, UniProt Q99581 1-238); settings: protein: recombinant; tags: N-terminal GST; dsDNA, one strand shown
T7 sequence: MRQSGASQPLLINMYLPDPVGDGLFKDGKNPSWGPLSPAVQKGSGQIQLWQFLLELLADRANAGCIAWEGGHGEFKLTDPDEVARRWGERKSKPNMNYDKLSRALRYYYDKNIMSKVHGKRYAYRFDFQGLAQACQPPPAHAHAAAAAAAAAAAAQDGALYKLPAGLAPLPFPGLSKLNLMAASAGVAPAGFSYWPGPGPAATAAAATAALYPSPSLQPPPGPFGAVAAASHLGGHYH
Summary of the method: as §1

ETV5 = ETV5 (Homo sapiens, UniProt P41161 1-510); settings: protein: recombinant; tags: N-terminal GST; dsDNA, one strand shown
Sequence of ETV5 (P41161 whole entry): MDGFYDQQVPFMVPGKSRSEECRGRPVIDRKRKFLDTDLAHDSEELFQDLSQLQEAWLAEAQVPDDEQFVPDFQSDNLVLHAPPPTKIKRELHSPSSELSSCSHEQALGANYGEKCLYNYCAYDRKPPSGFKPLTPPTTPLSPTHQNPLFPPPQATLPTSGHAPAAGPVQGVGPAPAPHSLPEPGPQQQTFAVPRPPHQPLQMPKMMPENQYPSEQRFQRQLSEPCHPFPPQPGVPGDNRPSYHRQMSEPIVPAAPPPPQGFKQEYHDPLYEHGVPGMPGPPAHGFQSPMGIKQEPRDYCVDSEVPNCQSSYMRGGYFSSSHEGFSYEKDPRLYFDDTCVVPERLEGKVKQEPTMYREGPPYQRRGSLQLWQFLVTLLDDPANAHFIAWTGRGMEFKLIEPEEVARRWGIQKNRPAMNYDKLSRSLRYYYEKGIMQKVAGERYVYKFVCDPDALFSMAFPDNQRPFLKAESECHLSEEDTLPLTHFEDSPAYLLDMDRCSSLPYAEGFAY
Summary of the method: as §1

HSF1 = HSF1 (Homo sapiens, UniProt Q00613 1-529); settings: protein: recombinant; tags: N-terminal GST; chain copies: 3; dsDNA, one strand shown
Sequence of HSF1 (Q00613 whole entry): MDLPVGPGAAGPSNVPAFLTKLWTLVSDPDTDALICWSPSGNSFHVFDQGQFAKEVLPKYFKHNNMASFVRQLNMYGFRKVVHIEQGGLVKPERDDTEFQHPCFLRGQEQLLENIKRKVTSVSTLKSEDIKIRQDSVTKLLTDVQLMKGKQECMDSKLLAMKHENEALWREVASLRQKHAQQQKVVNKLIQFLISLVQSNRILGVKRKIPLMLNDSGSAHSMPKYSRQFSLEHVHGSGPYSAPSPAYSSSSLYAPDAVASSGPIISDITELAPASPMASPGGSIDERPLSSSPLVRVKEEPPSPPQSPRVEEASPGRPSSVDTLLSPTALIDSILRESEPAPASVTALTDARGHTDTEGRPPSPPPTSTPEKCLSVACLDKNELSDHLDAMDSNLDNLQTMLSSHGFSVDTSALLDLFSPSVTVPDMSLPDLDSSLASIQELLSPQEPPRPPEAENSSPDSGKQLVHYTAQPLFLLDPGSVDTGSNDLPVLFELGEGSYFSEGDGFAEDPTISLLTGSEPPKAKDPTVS
Summary of the method: as §1

SPIC = molecular target: T8, SPIC (Homo sapiens, UniProt Q8N5J4 1-248); settings: protein: recombinant; tags: N-terminal GST; dsDNA, one strand shown
T8 sequence: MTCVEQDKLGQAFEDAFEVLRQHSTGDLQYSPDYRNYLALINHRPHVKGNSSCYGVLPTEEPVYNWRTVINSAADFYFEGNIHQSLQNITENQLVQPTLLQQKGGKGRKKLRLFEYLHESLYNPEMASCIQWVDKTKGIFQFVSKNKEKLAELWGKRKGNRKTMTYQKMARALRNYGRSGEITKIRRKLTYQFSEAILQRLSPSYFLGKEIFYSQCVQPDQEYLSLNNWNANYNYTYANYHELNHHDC
Summary of the method: as §1

ELF4 = ELF4 (Homo sapiens, UniProt Q99607 1-663); settings: protein: recombinant; tags: N-terminal GST; dsDNA, one strand shown
Sequence of ELF4 (Q99607 whole entry): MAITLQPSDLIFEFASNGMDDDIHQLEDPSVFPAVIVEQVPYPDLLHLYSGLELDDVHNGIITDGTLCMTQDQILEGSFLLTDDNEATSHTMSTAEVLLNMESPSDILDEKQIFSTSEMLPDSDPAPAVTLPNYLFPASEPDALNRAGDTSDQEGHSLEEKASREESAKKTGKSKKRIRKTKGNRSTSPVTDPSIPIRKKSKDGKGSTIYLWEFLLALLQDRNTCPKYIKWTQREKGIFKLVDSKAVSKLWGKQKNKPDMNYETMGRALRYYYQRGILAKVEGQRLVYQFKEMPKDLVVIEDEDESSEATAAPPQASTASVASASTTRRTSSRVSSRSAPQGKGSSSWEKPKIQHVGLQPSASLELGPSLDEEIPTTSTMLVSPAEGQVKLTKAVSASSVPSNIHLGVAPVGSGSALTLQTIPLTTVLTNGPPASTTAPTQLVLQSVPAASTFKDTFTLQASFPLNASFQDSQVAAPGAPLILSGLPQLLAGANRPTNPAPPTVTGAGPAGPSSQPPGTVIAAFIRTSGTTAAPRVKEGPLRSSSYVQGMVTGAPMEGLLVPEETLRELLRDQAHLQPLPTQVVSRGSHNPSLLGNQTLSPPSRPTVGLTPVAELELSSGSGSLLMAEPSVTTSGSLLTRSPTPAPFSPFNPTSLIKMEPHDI
Summary of the method: as §1

ELK4 = molecular target: T9, ELK4 (Homo sapiens, UniProt P28324-2 1-405); settings: protein: recombinant; tags: N-terminal GST; dsDNA, one strand shown
T9 sequence: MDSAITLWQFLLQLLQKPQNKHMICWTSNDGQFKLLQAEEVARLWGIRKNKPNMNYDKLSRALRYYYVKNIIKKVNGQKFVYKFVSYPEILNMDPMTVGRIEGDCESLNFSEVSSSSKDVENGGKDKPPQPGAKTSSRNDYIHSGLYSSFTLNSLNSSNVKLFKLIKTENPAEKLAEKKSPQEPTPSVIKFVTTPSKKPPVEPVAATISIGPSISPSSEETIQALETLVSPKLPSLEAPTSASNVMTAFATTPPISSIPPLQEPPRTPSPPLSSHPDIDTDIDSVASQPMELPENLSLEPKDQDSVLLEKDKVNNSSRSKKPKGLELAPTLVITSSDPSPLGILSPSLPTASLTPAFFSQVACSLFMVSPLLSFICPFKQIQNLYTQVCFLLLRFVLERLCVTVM
Summary of the method: as §1

ETV2 = molecular target: T10, ETV2 (Homo sapiens, UniProt O00321 1-342); settings: protein: recombinant; tags: N-terminal GST; dsDNA, one strand shown
T10 sequence: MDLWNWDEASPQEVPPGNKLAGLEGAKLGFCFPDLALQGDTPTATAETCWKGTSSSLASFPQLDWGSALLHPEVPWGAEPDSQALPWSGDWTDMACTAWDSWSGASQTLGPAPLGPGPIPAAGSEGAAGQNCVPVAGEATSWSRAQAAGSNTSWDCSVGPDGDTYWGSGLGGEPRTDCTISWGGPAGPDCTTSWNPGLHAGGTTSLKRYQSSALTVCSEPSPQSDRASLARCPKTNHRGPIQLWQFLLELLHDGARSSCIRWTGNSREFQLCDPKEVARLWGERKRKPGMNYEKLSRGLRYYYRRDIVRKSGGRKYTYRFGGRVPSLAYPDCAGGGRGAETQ
Summary of the method: as §1

ELF3 = molecular target: T11, ELF3 (Homo sapiens, UniProt P78545 1-371); settings: protein: recombinant; tags: N-terminal GST; dsDNA, one strand shown
T11 sequence: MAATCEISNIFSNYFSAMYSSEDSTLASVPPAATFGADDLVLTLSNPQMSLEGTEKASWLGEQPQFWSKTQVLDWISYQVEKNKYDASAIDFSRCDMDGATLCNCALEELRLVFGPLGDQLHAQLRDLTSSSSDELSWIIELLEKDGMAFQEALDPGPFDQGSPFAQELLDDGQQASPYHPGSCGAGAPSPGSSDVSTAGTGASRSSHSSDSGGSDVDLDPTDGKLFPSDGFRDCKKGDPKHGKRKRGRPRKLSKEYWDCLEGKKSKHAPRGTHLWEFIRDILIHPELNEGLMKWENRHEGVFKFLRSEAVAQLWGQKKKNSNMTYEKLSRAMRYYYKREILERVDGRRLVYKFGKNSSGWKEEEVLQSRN
Summary of the method: as §1

CRX = CRX (Homo sapiens, UniProt O43186 1-299); settings: protein: recombinant; tags: N-terminal GST; dsDNA, one strand shown
Sequence of CRX (O43186 whole entry): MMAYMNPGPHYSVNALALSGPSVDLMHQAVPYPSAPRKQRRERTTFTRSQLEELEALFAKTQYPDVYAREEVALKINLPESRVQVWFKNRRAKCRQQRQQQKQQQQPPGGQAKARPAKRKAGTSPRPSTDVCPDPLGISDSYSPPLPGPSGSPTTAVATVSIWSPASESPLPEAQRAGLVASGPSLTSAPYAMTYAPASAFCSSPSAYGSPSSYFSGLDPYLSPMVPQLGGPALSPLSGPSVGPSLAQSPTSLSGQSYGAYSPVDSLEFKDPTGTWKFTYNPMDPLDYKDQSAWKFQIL
Summary of the method: as §1

ETV1 = ETV1 (Homo sapiens, UniProt P50549 1-477); settings: protein: recombinant; tags: N-terminal GST; dsDNA, one strand shown
Sequence of ETV1 (P50549 whole entry): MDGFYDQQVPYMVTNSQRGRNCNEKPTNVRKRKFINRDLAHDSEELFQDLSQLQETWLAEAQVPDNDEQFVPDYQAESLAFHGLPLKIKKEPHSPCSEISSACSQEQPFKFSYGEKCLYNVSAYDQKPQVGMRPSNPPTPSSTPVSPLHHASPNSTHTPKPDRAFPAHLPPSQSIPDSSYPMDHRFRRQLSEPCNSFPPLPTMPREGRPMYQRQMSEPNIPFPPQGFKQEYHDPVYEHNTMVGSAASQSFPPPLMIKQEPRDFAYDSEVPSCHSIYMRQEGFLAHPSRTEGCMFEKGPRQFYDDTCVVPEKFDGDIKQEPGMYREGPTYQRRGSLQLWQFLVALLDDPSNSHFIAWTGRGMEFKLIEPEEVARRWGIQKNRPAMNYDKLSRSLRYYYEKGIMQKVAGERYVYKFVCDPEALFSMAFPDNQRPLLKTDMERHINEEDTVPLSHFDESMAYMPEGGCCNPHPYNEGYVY
Summary of the method: as §1

Sequence: CCCGTA
- binding signal (FLI1): 1.14 fold enrichment (6-mer frequency, TF over GST control)
- binding signal (ELK1): 1.11 fold enrichment (6-mer frequency, TF over GST control)
- binding signal (GABPA): 1.2 fold enrichment (6-mer frequency, TF over GST control)
- binding signal (ERG): 1.2 fold enrichment (6-mer frequency, TF over GST control)
- binding signal (ELF1): 1.25 fold enrichment (6-mer frequency, TF over GST control)
- binding signal (EHF): 1.24 fold enrichment (6-mer frequency, TF over GST control)
- binding signal (SPI1): 1.19 fold enrichment (6-mer frequency, TF over GST control)
- binding signal (SPIB): 1.14 fold enrichment (6-mer frequency, TF over GST control)
- binding signal (ELK3): 1.32 fold enrichment (6-mer frequency, TF over GST control)
- binding signal (FEV): 1.16 fold enrichment (6-mer frequency, TF over GST control)
- binding signal (ETV5): 1.25 fold enrichment (6-mer frequency, TF over GST control)
- binding signal (HSF1): 1.22 fold enrichment (6-mer frequency, TF over GST control)
- binding signal (SPIC): 1.31 fold enrichment (6-mer frequency, TF over GST control)
- binding signal (ELF4): 1.16 fold enrichment (6-mer frequency, TF over GST control)
- binding signal (ELK4): 1.21 fold enrichment (6-mer frequency, TF over GST control)
- binding signal (ETV2): 1.3 fold enrichment (6-mer frequency, TF over GST control)
- binding signal (ELF3): 1.14 fold enrichment (6-mer frequency, TF over GST control)
- binding signal (CRX): 1.17 fold enrichment (6-mer frequency, TF over GST control)
- binding signal (ETV1): 1.16 fold enrichment (6-mer frequency, TF over GST control)
